Molecules are shown by their SMILES. The source made the active and inactive calls.

The nature of assay [1]: E. coli DRC41 culture turbidity changes, primary screen, E. coli filamentation inducer project, strain DRC41, OD650, 48 h (AID 1152).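 Further: E. coli MC1000 strain DRC41 lacking acrAB efflux pump and sulA.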 The settings on record: E. coli DRC41 (acrAB sulA), higher = more signal, called active from +8 up or from −8 down.
A short description of assay [2]: small-molecule binders of probe aLefty1, primary screen, biochemical, small-molecule microarray, 635/667 nm fluorescence (AID 1153).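 Further: score merges spot fluorescence with signal-to-noise ratio from the scanned slide images.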 The settings on record: higher = more signal.
Assay [3] is described as follows: PSAC antagonists in infected red cells, primary screen, cell-based, P. falciparum Indochina, OD700, 1 h (AID 1154). The settings on record: P. falciparum Indochina infected RBC osmotic lysis, higher = more signal, called active from +8 up or from −8 down.
A short description of assay [4]: PSAC antagonists in infected red cells, primary screen, cell-based, P. falciparum Indochina, OD700, 2 h (AID 1155).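 Further: lysis reports solute entry through the parasite surface anion channel PSAC; channel blockers reduce lysis of infected cells.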 The settings on record: P. falciparum Indochina infected erythrocytes, osmotic lysis OD700; higher = more signal, called active from +8 up or from −8 down.
The nature of assay [5]: osmotic lysis modulators in infected erythrocytes, primary screen, PSAC antagonist project, cell-based, P. falciparum Indochina, OD700, 3 h (AID 1156). The note with it: higher = more signal, called active from +8 up or from −8 down.
The nature of assay [6]: PSAC antagonists in infected red cells, primary screen, cell-based, P. falciparum Indochina, OD700, 18 h (AID 1157). The note with it: P. falciparum Indochina infected erythrocytes, osmotic lysis OD700, 18 h; higher = more signal, called active from +8 up or from −8 down.
The nature of assay [7]: modulators of S6 phosphorylation in cells, primary screen, cell-based, A549, cytoblot, luminescence, serum-stimulated (AID 1158).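 Further: serum-stimulated A549 lung adenocarcinoma cells; signal is phosphorylated S6 detected by cytoblot immunostaining with HRP secondary.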 The note with it: A549 phospho-S6 cytoblot, 5 h, higher = more signal.
Assay [8] has as its target NADPH oxidase 2 (Homo sapiens) (UniProt P04839). Kind of assay: NOX2-dependent H2O2 signal modulators, primary screen, NOX inhibitor project, cell-based, HEK293-NOX2, PMA-stimulated, Amplex Red fluorescence (AID 1159). Further: test concentration not given here. The settings on record: 45 min, higher = more signal, called active from +8 up or from −8 down.
Assay [9] deals with NADPH oxidase 4 (Homo sapiens) (UniProt Q9NPH5). Kind of assay: NOX4-dependent H2O2 signal modulators, primary screen, NOX inhibitor project, cell-based, HEK293-NOX4, tetracycline-induced, Amplex Red fluorescence (AID 1160). The settings on record: 45 min, higher = more signal, called active from +8 up or from −8 down.
Sequence of NADPH oxidase 4 (Homo sapiens) (Q9NPH5 whole entry, looked up): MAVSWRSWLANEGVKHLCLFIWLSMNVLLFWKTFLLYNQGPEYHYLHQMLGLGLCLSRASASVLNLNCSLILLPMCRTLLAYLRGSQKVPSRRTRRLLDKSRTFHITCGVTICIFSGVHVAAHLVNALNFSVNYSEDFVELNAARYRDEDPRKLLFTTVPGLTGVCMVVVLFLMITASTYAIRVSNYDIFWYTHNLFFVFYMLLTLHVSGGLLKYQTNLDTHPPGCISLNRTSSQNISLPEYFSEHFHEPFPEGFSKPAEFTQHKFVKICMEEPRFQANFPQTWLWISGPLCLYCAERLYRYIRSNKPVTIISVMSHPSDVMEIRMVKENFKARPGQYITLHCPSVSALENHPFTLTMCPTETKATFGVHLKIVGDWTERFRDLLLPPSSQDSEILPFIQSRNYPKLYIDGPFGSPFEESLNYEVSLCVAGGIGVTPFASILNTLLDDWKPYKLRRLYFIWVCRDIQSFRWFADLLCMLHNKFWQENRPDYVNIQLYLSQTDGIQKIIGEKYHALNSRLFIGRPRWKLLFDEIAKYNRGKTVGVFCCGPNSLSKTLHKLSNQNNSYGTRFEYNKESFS
Assay [10] addresses NADPH oxidase 5 (Homo sapiens) (UniProt Q96PH1). Kind of assay: NOX5-dependent H2O2 signal modulators, primary screen, NOX inhibitor project, cell-based, HEK293-NOX5, Amplex Red fluorescence (AID 1161). The note with it: HEK293-NOX5, ionomycin, 45 min, higher = more signal.
A short description of assay [11]: A549 cell viability effects, profiling panel, calcein-AM fluorescence, 48 h, basal (AID 1162). Further: test concentration not given here. The note with it: higher = more signal.
Assay [12] can be described thus: adipocyte viability effects, profiling panel, cell-based, 3T3-L1 adipocytes, calcein-AM fluorescence, 48 h, basal (AID 1163). Further: test concentration not given here. The note with it: 3T3-L1 adipocytes viability, higher = more signal.
Assay [13] can be described thus: HepG2 cell viability effects, profiling panel, calcein-AM fluorescence, 48 h, basal (AID 1164). Further: test concentration not given here. The note with it: higher = more signal.
Assay [14] in a line: MM1S cell viability effects, profiling panel, calcein-AM fluorescence, 48 h, basal (AID 1165).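 Further: viability of MM1S multiple myeloma cells under basal unstimulated conditions; test concentration not given here.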 The settings on record: higher = more signal.
The nature of assay [15]: basal RPMI8226 viability, no added stimulus, profiling panel, cell-based, calcein-AM fluorescence, 48 h, PK04 Diversity Set (AID 1166).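 Further: cells grown under basal conditions without added stimulus; test concentration not given here.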 The settings on record: RPMI8226 myeloma viability, higher = more signal.
The nature of assay [16]: basal HepG2 mitochondrial membrane potential changes, profiling panel, cell-based, JC-1 fluorescence, 24 h, 100 nL compound (AID 1167). Further: test concentration not given here. The settings on record: higher = more signal.
The nature of assay [17]: basal 3T3-L1 adipocyte mitochondrial potential changes, profiling panel, cell-based, JC-1 fluorescence, 3T3-L1 adipocytes, 24 h, 100 nL compound (AID 1168). Further: test concentration not given here. The note with it: JC-1 mitochondrial fluorescence, higher = more signal, called active from +8 up or from −8 down.
Assay [18] is described as follows: basal RPMI8226 mitochondrial membrane potential changes, profiling panel, cell-based, JC-1 fluorescence, 24 h, 100 nL compound (AID 1169). Further: test concentration not given here. The settings on record: RPMI8226 myeloma, JC-1 mitochondrial potential fluorescence, higher = more signal.
Assay [19] in a line: basal MM1S mitochondrial membrane potential changes, profiling panel, cell-based, JC-1 fluorescence, 24 h, 100 nL compound (AID 1170). Further: test concentration not given here. The settings on record: higher = more signal.
Assay [20] in a line: A549 lung cancer cell viability effects, profiling panel, resazurin fluorescence, 24 h, PK04 Diversity Set (AID 1171). Further: test concentration not given here. The note with it: higher = more signal, called active from +8 up or from −8 down. For orientation: The colour change of resazurin is a common sign of viable cells or microbes.

Sequence of NADPH oxidase 2 (Homo sapiens) (P04839 whole entry, looked up): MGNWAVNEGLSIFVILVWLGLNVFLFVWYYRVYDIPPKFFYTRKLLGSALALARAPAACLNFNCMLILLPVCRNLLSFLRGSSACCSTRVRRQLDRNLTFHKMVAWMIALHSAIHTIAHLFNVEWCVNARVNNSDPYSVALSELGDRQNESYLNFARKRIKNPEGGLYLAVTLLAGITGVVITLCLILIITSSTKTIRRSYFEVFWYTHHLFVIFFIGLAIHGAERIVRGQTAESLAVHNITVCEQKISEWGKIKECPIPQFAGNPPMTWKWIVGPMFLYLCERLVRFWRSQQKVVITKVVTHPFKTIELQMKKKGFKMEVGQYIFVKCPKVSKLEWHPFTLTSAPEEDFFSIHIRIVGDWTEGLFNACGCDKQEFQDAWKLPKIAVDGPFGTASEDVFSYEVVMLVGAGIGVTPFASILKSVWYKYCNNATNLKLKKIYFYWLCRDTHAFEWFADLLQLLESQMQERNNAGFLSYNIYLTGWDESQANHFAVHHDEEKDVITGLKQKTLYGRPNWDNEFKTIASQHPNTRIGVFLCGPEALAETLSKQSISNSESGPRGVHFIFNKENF
Sequence of NADPH oxidase 5 (Homo sapiens) (Q96PH1 whole entry, looked up): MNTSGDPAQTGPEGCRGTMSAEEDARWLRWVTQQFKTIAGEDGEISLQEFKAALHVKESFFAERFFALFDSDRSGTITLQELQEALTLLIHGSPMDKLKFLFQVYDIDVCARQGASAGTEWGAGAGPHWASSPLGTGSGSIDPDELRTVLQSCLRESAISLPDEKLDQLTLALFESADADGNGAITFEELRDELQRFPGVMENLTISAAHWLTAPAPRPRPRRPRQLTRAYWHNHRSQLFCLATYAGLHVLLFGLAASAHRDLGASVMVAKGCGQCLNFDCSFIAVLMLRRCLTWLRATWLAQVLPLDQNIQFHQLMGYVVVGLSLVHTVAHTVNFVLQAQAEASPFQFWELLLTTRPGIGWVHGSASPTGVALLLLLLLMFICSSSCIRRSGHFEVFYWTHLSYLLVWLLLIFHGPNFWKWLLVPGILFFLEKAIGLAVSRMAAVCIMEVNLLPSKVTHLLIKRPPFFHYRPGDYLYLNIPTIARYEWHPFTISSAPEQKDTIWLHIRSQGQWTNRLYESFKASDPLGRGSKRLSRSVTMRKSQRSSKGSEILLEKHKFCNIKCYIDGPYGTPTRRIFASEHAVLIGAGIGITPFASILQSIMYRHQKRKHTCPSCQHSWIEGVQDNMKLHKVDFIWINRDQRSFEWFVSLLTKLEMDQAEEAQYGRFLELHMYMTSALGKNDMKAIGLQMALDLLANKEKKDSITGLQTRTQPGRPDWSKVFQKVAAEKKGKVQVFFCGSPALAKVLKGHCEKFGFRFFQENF

Turning to `C=CCC(OC(C)=O)[C@@H]1[C@@H](N(Cc2ccc(-c3cccc(C(F)(F)F)c3)o2)C(=O)Cc2ccc(F)cc2)c2cc(OCCCO)ccc2N1C(=O)c1ccc2ccccc2n1` (stereo not given in full), the z-score in assay [1] is -0.994 (inactive); in [3], 1.53 (inactive); in assay [4] it was -0.0905 (inactive); in assay [5] it was -0.592 (inactive); in [6], 0.0644 (inactive); in assay [7], -0.47. For the same compound, the z-score in assay [8] is 0.249 (inactive); in assay [9] it was 0.919 (inactive); in assay [10], 1.13; in assay [11] it was 0.0993; in assay [12], 0.639; in assay [13], 0.722. Moreover, the z-score in assay [14] was -0.911; in assay [15], -0.733; in assay [16], 2.09; in [17] it was 0.484 (inactive); in assay [18], -0.134; in assay [19], 0.143. The z-score in [20] was 0.14 (inactive). Further, the composite z-score in [2] is -0.024.
For `COCCOC(=O)N1C(=O)[C@@]2(c3cc(C#Cc4ccc(OC)cc4)ccc31)[C@H](c1ccc(OCCO)cc1)N1[C@H](c3ccccc3)[C@H](c3ccccc3)OC(=O)[C@H]1[C@@H]2C(=O)N1CCCCCCC1`, the z-score in assay [1] is 0.543 (inactive); in assay [3], 2 (inactive); in assay [4] it was 0.481 (inactive); in [5] it was 0.306 (inactive); in [6], 0.0489 (inactive); in assay [7], 1.59. Further, the z-score in assay [8] was 0.928 (inactive); in assay [9] it was 0.274 (inactive); in assay [10], 1.19; in assay [11], 0.571; in assay [12] it was 1.96; in assay [13], 0.856. Besides, the z-score is -0.0692 in assay [14]; 0.81 in assay [15]; -0.16 in assay [16]; -2.31 (inactive) in assay [17]; -0.684 in assay [18]; -1 in assay [19]. Moreover, in [20], the z-score was -0.436 (inactive). The same compound yielded a composite z-score in assay [2] of 2.74.
Turning to `CCOC(=O)C[C@H]1[C@H](OC(=O)c2ccc(C(=O)c3ccccc3)cc2)[C@@H](NC(=O)c2ccc3ccccc3c2)c2cc(OCCCO)ccc2N1C(=O)c1ccc2ccccc2n1`, the z-score was 1.86 (inactive) in assay [1]; 6.29 (inactive) in [3]; 1.32 (inactive) in assay [4]; -0.0906 (inactive) in assay [5]; 0.728 (inactive) in assay [6]; 0.154 in assay [7]. Also, the z-score in assay [8] was 0.412 (inactive); in assay [9], 0.0963 (inactive); in assay [10] it was 1.66; in [11], 1.54; in assay [12] it was 0.0263; in assay [13], 0.664. Moreover, the z-score in [14] is 0.393; in [15], -0.693; in assay [16], 2.63; in [17], 0.978 (inactive); in [18] it was -0.0974; in assay [19] it was 1.75. Besides, the z-score in [20] is 0.298 (inactive). In assay [2], this compound had a composite z-score of 0.23.
For `CC1CC/C=C\[C@H]2OC34C=CCN(CCN5CCOCC5)C(=O)[C@H]3N(CCCCCCO)C(=O)[C@@H]4C2C(=O)O1` (stereo not given in full), the z-score in [1] is -0.044 (inactive); in [3] it was 0.592 (inactive); in [4] it was 0.267 (inactive); in assay [5], 0.215 (inactive); in assay [6] it was 0.182 (inactive); in assay [7] it was -0.375. Moreover, the z-score in [8] was 0.726 (inactive); in assay [9], -0.0532 (inactive); in assay [10], 1.96; in assay [11] it was 0.919; in assay [12], 0.24; in assay [13], 1.1. For the same compound, the z-score in assay [14] was 1.42; in assay [15], -0.575; in assay [16], 0.37; in assay [17] it was -0.44 (inactive); in [18], -0.0357; in assay [19] it was 0.606. In assay [20], the z-score was -0.116 (inactive). In assay [2], the composite z-score is -0.187.
On to `NCCCC[C@@H]1NC(=O)[C@H]2C[C@@H](C(=O)NCc3ccc(F)cc3)[C@@H](c3ccc(O)cc3)N2C1=O`, for which the z-score is -0.495 (inactive) in assay [1]; 2.55 (inactive) in assay [3]; 0.724 (inactive) in [4]; -3.15 (inactive) in assay [5]; 0.302 (inactive) in [6]; -0.516 in assay [7]. In addition, the z-score in assay [8] was 0.903 (inactive); in assay [9], 0.941 (inactive); in assay [10], 0.993; in assay [11], -0.494; in assay [12] it was -0.0841; in [13], -0.666. Also, the z-score in assay [14] was -0.206; in assay [15], 0.307; in assay [16], -1.64; in assay [17] it was -0.4 (inactive); in assay [18], 0.667; in assay [19] it was 0.0192. Besides, the z-score in assay [20] was -0.537 (inactive). In [2], the composite z-score turned out to be 0.954.
